Hit rate of the full screen: of about 310,000 compounds, about 14,000 (4.5%) showed an effect of 50% or more. The effect is printed as a negative number. The list comes from a sample in which strong results are over-represented; it also holds similar structures and randomly drawn compounds.
molecular target: human ether-à-go-go-related gene (hERG) potassium channel (human, UniProt Q12809); experiment: primary screen, population patch clamp on CHO cells stably expressing hERG; higher = less effect of the substance
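Further: peak tail current of the secondary pulse compared with the same well before compound.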

Chain of human ether-à-go-go-related gene (hERG) potassium channel (Q12809 whole entry, looked up): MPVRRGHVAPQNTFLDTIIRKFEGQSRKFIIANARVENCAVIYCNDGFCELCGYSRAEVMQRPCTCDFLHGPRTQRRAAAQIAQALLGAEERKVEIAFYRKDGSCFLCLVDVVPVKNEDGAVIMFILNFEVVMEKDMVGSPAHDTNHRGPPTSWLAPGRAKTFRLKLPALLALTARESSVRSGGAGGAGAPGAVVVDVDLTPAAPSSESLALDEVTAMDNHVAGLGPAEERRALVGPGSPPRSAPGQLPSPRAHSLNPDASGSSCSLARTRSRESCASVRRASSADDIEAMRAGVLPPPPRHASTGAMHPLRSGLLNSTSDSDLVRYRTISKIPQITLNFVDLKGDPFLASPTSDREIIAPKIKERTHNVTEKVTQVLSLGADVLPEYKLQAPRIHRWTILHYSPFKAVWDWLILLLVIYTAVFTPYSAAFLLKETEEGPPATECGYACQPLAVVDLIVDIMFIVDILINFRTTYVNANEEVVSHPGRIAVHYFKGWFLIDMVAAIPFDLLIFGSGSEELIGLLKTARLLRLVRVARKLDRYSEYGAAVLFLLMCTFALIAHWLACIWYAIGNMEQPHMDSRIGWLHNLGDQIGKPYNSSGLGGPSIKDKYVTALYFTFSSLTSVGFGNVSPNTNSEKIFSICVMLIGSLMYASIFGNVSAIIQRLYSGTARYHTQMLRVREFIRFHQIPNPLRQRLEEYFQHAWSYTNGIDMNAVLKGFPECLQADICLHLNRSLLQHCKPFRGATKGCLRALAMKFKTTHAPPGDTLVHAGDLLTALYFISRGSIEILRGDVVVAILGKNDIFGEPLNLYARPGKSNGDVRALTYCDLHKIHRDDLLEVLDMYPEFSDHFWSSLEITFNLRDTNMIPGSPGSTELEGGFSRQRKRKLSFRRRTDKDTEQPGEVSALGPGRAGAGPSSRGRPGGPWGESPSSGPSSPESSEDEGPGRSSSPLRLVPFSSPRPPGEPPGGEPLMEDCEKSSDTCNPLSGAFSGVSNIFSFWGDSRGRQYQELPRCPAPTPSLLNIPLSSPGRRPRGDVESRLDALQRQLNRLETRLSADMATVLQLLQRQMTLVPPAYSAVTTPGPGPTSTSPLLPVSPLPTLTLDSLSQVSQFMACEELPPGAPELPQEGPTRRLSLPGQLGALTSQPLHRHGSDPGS

| SMILES | hERG current change (%, negative = inhibition) at 10uM [%] |
| --- | --- |
| c1coc(CNc2c3c(nc4ncnn24)CCC3)c1 | -29.6 |
| COc1ccc(-c2nnn(Cc3nc(N)nc(N4CCCCC4)n3)n2)cc1 | -9.06 |
| COc1cc(C(=O)NCCOc2ccc(F)cc2)c(Br)c(OC)c1OC | 3.42 |
| Cc1ccc(NC(=O)c2sc(C)nc2C)c(C)c1 | 1.97 |
| CC(=O)c1ccc(S(=O)(=O)Nc2ccc(-n3cnnn3)cc2)cc1 | -6.16 |
| O=C(Cn1nnc(-c2ccccc2NC(=O)c2ccco2)n1)Nc1ccccc1 | 16.1 |
| CCOC(=O)C1(CCOc2ccccc2)CCN(Cc2ccc(F)c(OC)c2)CC1 | -35.3 |
| CC(C)CCNC(=S)Nc1ccc2nc3n(c(=O)c2c1)CCCCC3 | -46.2 |
| COc1ccc(C(=O)N2CCN(c3ccc(F)cc3)CC2)cc1S(=O)(=O)NC1CC1 | -59.2 |
| CC1=C(C(=O)N2CCOCC2)C(c2c(C)cc(C)cc2C)NC(=S)N1 (stereo not drawn) | 10.5 |
| COCCN1C(=O)c2cc(C(=O)Nc3cccc(F)c3)ccc2C1Nc1cccc(F)c1 (stereo not drawn) | 7.71 |
| S=c1[nH]nc(-c2cccs2)n1Cc1ccccc1 | 9 |
| CCOC(=O)C1CCN(C(=O)c2ccc3c(c2)OCO3)CC1 | -5.29 |
| O=C(Nc1ccc(S(=O)(=O)N2CCOCC2)cc1)c1ccc(F)cc1 | -6.51 |
| CCC(C)(C)NC(=O)CN(Cc1ccccc1Cl)C(=O)CCC(=O)Nc1cc(C)ccn1 | -4.7 |
| COc1ccc(NC(=O)C2CCCN(c3c4c(nc5ncnn35)CCC4)C2)cc1 (stereo not drawn) | -61.6 |
| CN(Cc1nc(-c2ccncc2)no1)S(=O)(=O)c1ccc(Cl)cc1 | -55.5 |
| O=S(=O)(/N=C(/Nc1cccc2ccccc12)c1ccc(F)cc1)c1ccccc1 | -42.8 |
| CS(=O)(=O)c1ccc(NCCc2ccccn2)c([N+](=O)[O-])c1 | -22.7 |
| O=[N+]([O-])c1cc(/C=N\O)ccc1Oc1ccc(F)cc1 | -72.1 |
| CCOn1c(=O)c(=O)n(OC)c2ccccc21 | -6.73 |

| SMILES | hERG current change (%, negative = inhibition) at 10uM [%] |
| --- | --- |
| COc1ccc(C(=O)N(Cc2ccccc2)c2ccc(C)cc2)cc1S(=O)(=O)N1CCOCC1 | -67.7 |
| CCN(CC)C(=O)c1ccc(S(=O)(=O)NCc2cccnc2)cc1 | 13.9 |
| COc1ccc(S(=O)(=O)NCc2cccnc2)cc1OC | 17.1 |
| CCN1C(=O)[C@H]2[C@@H](c3ccc(C)cc3)N3C(=O)N(c4ccc(C(F)(F)F)cc4)C(=O)[C@@]3(Cc3ccccc3)[C@H]2C1=O | 16.3 |
| O=C(O)c1cccnc1Nc1ccc(Cl)cc1 | 25 |
| Cl.O=C(COc1ccccc1F)NC1CCN(Cc2ccccc2)CC1 | -38.5 |
| Cc1noc(NS(=O)(=O)c2ccc(N3CC(O)=C(c4ccccc4)C3=N)cc2)c1C | 20.5 |
| CC(C)(C)NC(=O)Cn1c(=O)c(=O)n(Cc2ccccc2)c2ccc(Cl)cc21 | -0.233 |
| COc1cccc(C2c3[nH]c4ccccc4c3CCN2Cc2ncc[nH]2)c1 (stereo not drawn) | -49.4 |
| OCC1(CCc2ccccc2)CCN(C/C=C/c2ccccc2)CC1 | -80.9 |
| CCOc1ccc2[nH]c3c(N4CCN(c5ccccn5)CC4)ncnc3c2c1 | -59.4 |
| Cc1ccccc1Cn1c2ccccc2c2cnn(CC(=O)NCCCN3CCOCC3)c(=O)c21 | -18.6 |
| CC(C)(C)OC(=O)N1CC(O)CC1C(=O)OCC(=O)c1ccc(Cl)cc1 (stereo not drawn) | -16.4 |
| C/C(N)=C(/C#N)C(=O)COC(=O)C1CCC(C(C)(C)C)CC1 (stereo not drawn) | -7.3 |
| O=C(Nc1cccc(C(F)(F)F)c1)c1cc[n+]([O-])cc1 | 21.2 |
| O=C(O)c1csc(Cc2ccccc2)n1 | 15.1 |
| CCN(CC)CCCNc1nc(-n2nc(C)cc2C)nc2sc3c(c12)CC(C)(C)OC3 | -23 |
| COc1ccc(/C=C/C(=O)NC(=S)NN2CCCCC2c2cccnc2)cc1 (stereo not drawn) | -26.9 |
| O=C(Cn1cc([N+](=O)[O-])cn1)NCc1ccccc1 | 20.9 |
| CC1=C(C(=O)OCc2ccccc2)C(c2ccc(-c3ccccc3)cc2)NC(=O)N1CCCCCC(=O)O (stereo not drawn) | -2.3 |
| COc1cccc(NC(=O)Nc2ccccc2C(N)=O)c1 | 1.99 |

Source: publication PMC4336329 (PLoS ONE, 2015)
